# PubChem BioAssay (NCATS)
# Results filed as inconclusive are left out. Where a call stands in place of a potency, no number is given. Active and inactive are the calls of the source. Unless noted, the call rests on the fitted dose curve; in most records, active means well fitted curve in the direction sought with a large enough effect; inconclusive means small, poorly fitted or top-dose-only effect, or another doubt; inactive means no such curve, though single readings can be large; an effect the other way counts as inactive or inconclusive.
# Legend:
# [1] = molecular target: alpha-glucosidase (Oryza sativa, rice) (UniProt Q653V4); test: Counterscreen for Glucocerebrosidase Inhibitors: qHTS Assay for Rice alpha-Glucosidase at pH 5.0 (AID 997)
# In short: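 Endpoint fluorogenic assay at pH 5.0: compounds (0.7 nM to 77 uM) titrated against 4 nM rice enzyme and 400 uM 4-MU-alpha-glucoside for 20 min at room temperature; NaOH/glycine stop, read ex 365/em 440 nm, Hill-fitted AC50.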
# [2] = qHTS for differential inhibitors of proliferation of Plasmodium falciparum line 3D7 (AID 1876);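 further: parasite growth measured after three days of culture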
# [3] = qHTS for differential inhibitors of proliferation of Plasmodium falciparum line D10 (AID 1877);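 further: parasites grown with compound for 72 h before DNA staining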
# [4] = qHTS for differential inhibitors of proliferation of Plasmodium falciparum line Dd2 (AID 1882); settings: Potency: Plasmodium falciparum Dd2 proliferation inhibition; further: nearly all actives have a fitted effect of over 65% in size; further: potency means the concentration at half of the fitted maximal effect
# In short: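 SYBR Green DNA fluorescence (ex 485, em 535 nm) after overnight lysis quantifies parasite growth; compound exposure lasted 72 h at 37 C on infected red cells at 2.5% hematocrit, 0.3% parasitemia (final). Artemisinin 0.29 uM and vehicle wells define normalization.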
# [5] = qHTS Assay for Modulators of Human Peripheral Myelin Protein 22 (PMP22) Expression/Activity (AID 1967; active means well fitted curve in the direction sought with a large enough effect in the signal ratio; the % refers to the signal ratio)
# In short: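 MSC80 mouse Schwann cells stably carrying Pmp22 promoter–green click beetle luciferase plus EF-alpha–red luciferase control were dosed for 24h at 37 °C. Dual-colour luminescence was filter-overlap corrected; %Activity came from green/red ratio versus untreated cells.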
# [6] = qHTS Assay for Identification of Small Molecule Inducers of Hypoxia Response (AID 2120; active means well fitted curve in the direction sought with a large enough effect in the signal ratio, with a control signal flat, not every such curve was filed as active; the % refers to the signal ratio)
# In short: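 Cell-based qHTS for reporter induction: hypoxia response element controlled beta-lactamase in ME-180 cells. Compounds incubated 17 h at 37 degrees C; activity from blue/green (460/530 nm) ratio, inducers ranked by AC50.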
# [7] = qHTS Assay for Lipid Storage Modulators (AID 1519; calls by dose curve); settings: Drosophila S3 cells, BODIPY lipid droplet/cell ratio, laser cytometry, cells loaded with oleic acid; for activity change, negative = inhibition: at 57.5 µM (top of the series)
# In short: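 Cells seeded at 5,000 per well were treated with compounds over a concentration series and loaded with oleic acid (400 uM, as added). Lipid droplet fluorescence (488 nm excitation, 500-530 nm channel) was read by laser-scanning cytometry and normalized to 20 uM Triacsin C.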
# [8] = molecular target: DNA repair nuclease/redox regulator APEX1 (Homo sapiens) (UniProt P27695); test: qHTS Validation Assay for Inhibitors of the Human Apurinic/apyrimidinic Endonuclease 1 (APE1) (AID 1705;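 further: TAMRA fluorescence gain over two minutes as APE1 cuts a quenched THF abasic duplex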)
# In short: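 Human APE1 was preincubated with compound for 15 min at room temperature, then 50 nM (final) THF-abasic double-stranded DNA substrate bearing 5'-TAMRA and 3'-BHQ-2 was added. Incision-driven fluorescence rise (ex 525/em 598 nm) was read kinetically.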
# [9] = Counterscreen for APE1 Inhibitors: Fluorescent Dye Displacement Validation Assay (AID 1707)
# In short: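 Counterscreen flags promiscuous DNA binders: compounds displacing ThO from duplex DNA (abasic THF site, 50 nM) reduce 540 nm emission (480 nm excitation). ThO 250 nM final; Tris-HCl pH 7.5 with NaCl, MgCl2 and Tween-20.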
# [10] = molecular target: Endonuclease 4 (Escherichia coli (strain K12)) (UniProt P0A6C1); test: Counterscreen for APE1 Inhibitors: qHTS Validation Assay for Inhibitors of Endonuclease IV (AID 1708)
# In short: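 Incision of a double-stranded 50 nM TAMRA/BHQ-2 abasic substrate was followed kinetically (525/598 nm, reads every 60 s) after 15 min enzyme–compound preincubation with 2 nM EndoIV in pH 7.5 Tris buffer with MgCl2, DTT and Tween-20; concentration-response format.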
# [11] = molecular target: Ferritin light chain (Equus caballus) (UniProt P02791); test: qHTS Validation Assay for Identification of Novel General Anesthetics (AID 2323)
# In short: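 Competitive displacement of profluorescent 1-aminoanthracene (1-AMA, 50% saturated solution in PBS) from 10 uM horse-spleen apoferritin. Compounds incubated 10 min at room temperature; fluorescence read at 380 nm excitation/535 nm emission, normalized to free 1-AMA and complex, fitted with four-parameter Hill equation.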
# [12] = molecular target: ATP-dependent DNA helicase Q1 (Homo sapiens) (UniProt P46063); test: qHTS Validation Assay for Inhibitors of RecQ-Like Dna Helicase 1 (RECQ1) (AID 2353)
# In short: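 RECQ1T1 50 nM; forked duplex (20 bp + 30-nt ss tails) 200 nM, ATP 2 mM final; pH 8.0, 2 mM MgCl2, 2.5 ug/ml poly(dI-dC); 15 min compound preincubation; discontinuous kinetic read over 2 h at RT.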
# [13] = molecular target: RecQ-like DNA helicase BLM (Homo sapiens) (UniProt P54132); test: qHTS Validation Assay for Inhibitors of Bloom's syndrome helicase (BLM) (AID 2364)
# In short: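 Forked 20-bp duplex substrate (200 nM, TAMRA/BHQ-2) plus 2 mM ATP added after 15 min compound preincubation with 50 nM enzyme, pH 8.0, poly(dI-dC) 2.5 ug/ml. Strand separation followed by fluorescence (525/598 nm) over 2 h, normalized to enzyme-free and DMSO controls.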
# [14] = measured here: cell count channel max response
# [15] = measured here: lipid channel max response
# Chain of RecQ-like DNA helicase BLM (Homo sapiens) (P54132 whole entry, looked up): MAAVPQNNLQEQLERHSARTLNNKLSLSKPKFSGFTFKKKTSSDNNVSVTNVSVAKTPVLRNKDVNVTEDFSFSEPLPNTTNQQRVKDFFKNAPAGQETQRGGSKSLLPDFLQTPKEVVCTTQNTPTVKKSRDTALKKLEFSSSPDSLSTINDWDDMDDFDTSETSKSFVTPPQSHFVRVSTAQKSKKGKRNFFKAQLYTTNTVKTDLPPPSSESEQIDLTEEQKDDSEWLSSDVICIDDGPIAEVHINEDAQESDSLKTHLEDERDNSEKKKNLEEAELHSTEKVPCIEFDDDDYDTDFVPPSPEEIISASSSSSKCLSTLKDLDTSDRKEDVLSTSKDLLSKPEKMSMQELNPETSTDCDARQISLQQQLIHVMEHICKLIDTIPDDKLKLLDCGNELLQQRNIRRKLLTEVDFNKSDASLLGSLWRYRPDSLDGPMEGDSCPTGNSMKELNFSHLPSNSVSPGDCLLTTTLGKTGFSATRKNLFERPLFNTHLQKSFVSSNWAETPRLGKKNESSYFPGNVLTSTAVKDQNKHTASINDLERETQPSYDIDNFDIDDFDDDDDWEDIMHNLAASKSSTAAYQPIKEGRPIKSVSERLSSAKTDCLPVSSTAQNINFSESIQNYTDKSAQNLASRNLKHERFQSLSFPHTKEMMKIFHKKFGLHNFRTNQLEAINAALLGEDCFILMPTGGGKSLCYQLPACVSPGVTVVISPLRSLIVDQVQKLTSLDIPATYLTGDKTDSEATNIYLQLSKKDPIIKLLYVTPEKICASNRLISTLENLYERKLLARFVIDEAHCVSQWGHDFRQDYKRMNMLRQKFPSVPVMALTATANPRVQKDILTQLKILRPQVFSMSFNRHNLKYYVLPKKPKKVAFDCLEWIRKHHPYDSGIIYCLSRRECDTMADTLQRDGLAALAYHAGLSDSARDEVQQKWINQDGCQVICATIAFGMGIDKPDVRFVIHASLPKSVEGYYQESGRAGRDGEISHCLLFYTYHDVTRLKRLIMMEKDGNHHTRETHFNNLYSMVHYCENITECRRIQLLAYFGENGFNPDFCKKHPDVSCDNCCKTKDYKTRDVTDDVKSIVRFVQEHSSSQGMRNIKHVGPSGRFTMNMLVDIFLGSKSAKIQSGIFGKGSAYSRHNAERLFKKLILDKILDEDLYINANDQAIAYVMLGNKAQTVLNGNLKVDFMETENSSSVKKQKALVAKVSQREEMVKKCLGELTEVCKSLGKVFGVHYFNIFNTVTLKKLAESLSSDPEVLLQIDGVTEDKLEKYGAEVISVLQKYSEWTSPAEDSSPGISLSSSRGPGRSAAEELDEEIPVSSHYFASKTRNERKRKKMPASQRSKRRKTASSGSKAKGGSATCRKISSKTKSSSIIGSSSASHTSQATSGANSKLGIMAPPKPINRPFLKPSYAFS
# Chain of Ferritin light chain (Equus caballus) (P02791 2-175 limits assumed): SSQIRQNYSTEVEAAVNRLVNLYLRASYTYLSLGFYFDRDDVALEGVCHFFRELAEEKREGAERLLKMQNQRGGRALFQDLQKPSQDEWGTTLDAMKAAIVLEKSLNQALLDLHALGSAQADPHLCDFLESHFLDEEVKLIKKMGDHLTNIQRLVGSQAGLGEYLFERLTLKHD
# Chain of DNA repair nuclease/redox regulator APEX1 (Homo sapiens) (P27695 whole entry, looked up): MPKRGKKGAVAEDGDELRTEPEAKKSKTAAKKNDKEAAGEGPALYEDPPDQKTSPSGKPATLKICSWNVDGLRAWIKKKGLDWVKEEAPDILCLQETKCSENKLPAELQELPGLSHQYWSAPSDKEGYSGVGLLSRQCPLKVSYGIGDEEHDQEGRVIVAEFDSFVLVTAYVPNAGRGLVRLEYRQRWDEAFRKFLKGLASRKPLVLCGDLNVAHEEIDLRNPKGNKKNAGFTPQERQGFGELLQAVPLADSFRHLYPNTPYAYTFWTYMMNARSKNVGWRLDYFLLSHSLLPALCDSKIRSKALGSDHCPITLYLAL
# Chain of ATP-dependent DNA helicase Q1 (Homo sapiens) (P46063 whole entry, looked up): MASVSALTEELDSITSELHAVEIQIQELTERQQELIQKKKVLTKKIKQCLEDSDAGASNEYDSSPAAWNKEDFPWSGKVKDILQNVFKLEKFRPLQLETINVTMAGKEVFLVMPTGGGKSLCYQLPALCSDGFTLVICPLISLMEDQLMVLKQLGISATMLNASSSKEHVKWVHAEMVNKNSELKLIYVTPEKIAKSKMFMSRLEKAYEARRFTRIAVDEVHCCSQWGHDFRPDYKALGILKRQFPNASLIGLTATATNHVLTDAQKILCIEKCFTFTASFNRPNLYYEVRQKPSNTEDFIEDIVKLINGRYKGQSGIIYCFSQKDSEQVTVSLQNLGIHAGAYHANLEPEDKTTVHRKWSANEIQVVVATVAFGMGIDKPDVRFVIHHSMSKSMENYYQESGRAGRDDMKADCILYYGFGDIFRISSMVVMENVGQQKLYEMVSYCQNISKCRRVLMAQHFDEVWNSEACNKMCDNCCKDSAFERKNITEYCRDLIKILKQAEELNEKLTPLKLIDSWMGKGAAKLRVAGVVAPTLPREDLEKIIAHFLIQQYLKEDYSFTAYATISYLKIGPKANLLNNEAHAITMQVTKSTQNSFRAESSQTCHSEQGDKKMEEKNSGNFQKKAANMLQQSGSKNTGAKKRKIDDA
smiles,measurement,setting,value
Cc1cc(C)c(NC(=O)C[C@H](CC(=O)O)c2cccc3ccccc23)c(C(=O)N2CCC3(CCCC3)CC2)c1,outcome,[1],inactive
O=C(NCCNCC(O)COc1ccc(O)cc1)N1CCOCC1 (stereo unspecified),outcome,[2],inactive
same,outcome,[3],inactive
same,Potency,[4],inactive
same,outcome,[5],inactive
O=c1[nH]c(=O)n([C@H]2C[C@H](O)[C@@H](CO)O2)cc1/C=C/Br,outcome,[2],inactive
same,outcome,[3],inactive
same,Potency,[4],inactive
CC(C)O,Potency,[6],inactive
NCCN,Potency,[6],inactive
O=c1n(CC2CO2)c(=O)n(CC2CO2)c(=O)n1CC1CO1 (stereo unspecified),Potency,[6],inactive
C[C@@](Cc1ccc(O)c(O)c1)(NN)C(=O)O,outcome,[1],inactive
same,"activity change, negative = inhibition",[7],-0.657% (inactive)
same,max response,[7]; [14],-17.5%
same,max response,[7]; [15],-16%
same,outcome,[8],inactive
same,outcome,[9],inactive
same,outcome,[10],inactive
same,outcome,[3],inactive
same,Potency,[4],10 µM (active)
same,outcome,[11],inactive
same,outcome,[12],inactive
same,outcome,[13],inactive
CC/C=C\C/C=C\C/C=C\CCCCCCCC(=O)O,Potency,[6],inactive
OB(O)O,Potency,[6],inactive
Nc1nccs1,"activity change, negative = inhibition",[7],6.96% (inactive)
same,max response,[7]; [14],-1.03%
same,max response,[7]; [15],14.6%
same,Potency,[6],inactive
OCc1ccccc1,Potency,[6],inactive
Cc1ncc[nH]1,Potency,[6],inactive
OCl,Potency,[6],inactive
CCCCC,Potency,[6],inactive
OC[C@H]1O[C@@H]2O[C@H]3[C@H](O)[C@@H](O)[C@@H](O[C@H]4[C@H](O)[C@@H](O)[C@@H](O[C@H]5[C@H](O)[C@@H](O)[C@@H](O[C@H]6[C@H](O)[C@@H](O)[C@@H](O[C@H]7[C@H](O)[C@@H](O)[C@@H](O[C@H]1[C@H](O)[C@H]2O)O[C@@H]7CO)O[C@@H]6CO)O[C@@H]5CO)O[C@@H]4CO)O[C@@H]3CO,Potency,[6],inactive
Cc1ccc(S(=O)(=O)O)cc1C,Potency,[6],inactive
C[C@H](CCC(=O)O)[C@H]1CC[C@H]2[C@@H]3[C@H](O)C[C@@H]4C[C@H](O)CC[C@]4(C)[C@H]3C[C@H](O)[C@]12C,Potency,[6],inactive
